According to PubChem BioAssay AID1159580 (chemical genetic matrix, 2015):
Several values for one entry are separate records, joined by “and”; a condition that tells them apart may be missing. Equal values may be shown once. In all, about 5,500 compounds went through this assay and about 2,000 (36%) were called active. Inconclusive results (about 18%) are left out. Rule as the data show it: active = normalized growth mostly below about 0.91 (no sharp cut-off); inconclusive = no clear call, values can overlap the other calls; inactive = mostly above about 0.92. The list shows a part of the results.

Assay: chemical genetic growth profiling, strain panel (AID 1159580);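 also: tested at 20 µM; growth read once vehicle control cultures reached saturation at 30 °C; 1 = growth at the plate median or of vehicle wells; lower values mean less growth of the strain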
Conditions: S. cerevisiae deletion strains, growth OD

Measured: normalized growth

Nc1nc(=S)c2[nH]cnc2[nH]1
inactive: locus YAL013W, strain DEP1, stronger effect = lower value 1.01 | locus YAL021C, strain ccr4, stronger effect = lower value 0.946 | locus YAL026C, strain drs2, stronger effect = lower value 0.971 | locus YAL030W, strain snc1, stronger effect = lower value 0.975 | locus YBL061C, strain skt5, stronger effect = lower value 0.988 | locus YBR009C, strain hhf1, stronger effect = lower value 1.03 | locus YBR021W, strain FUR4, stronger effect = lower value 0.999 | locus YBR023C, strain chs3, stronger effect = lower value 0.969 | locus YBR171W, strain sec66, stronger effect = lower value 0.974 | locus YBR229C, strain ROT2, stronger effect = lower value 1 | locus YBR231C, strain swc5, stronger effect = lower value 1.03 | locus YBR279W, strain paf1, stronger effect = lower value 0.973 | locus YCL011C, strain gbp2, stronger effect = lower value 0.971 | locus YCL016C, strain dcc1, stronger effect = lower value 0.947 | locus YCL029C, strain bik1, stronger effect = lower value 1.01 | locus YCL061C, strain MRC1, stronger effect = lower value 0.993 | locus YCL069W, strain vba3, stronger effect = lower value 0.976 | locus YCR088W, strain abp1, stronger effect = lower value 0.98 | locus YDL005C, strain med2, stronger effect = lower value 0.965 | locus YDL035C, strain GPR1, stronger effect = lower value 1.02 | locus YDL040C, strain nat1, stronger effect = lower value 0.982 | locus YDL074C, strain BRE1, stronger effect = lower value 1.01 | locus YDL101C, strain DUN1, stronger effect = lower value 1.01 | locus YDL134C, strain PPH21, stronger effect = lower value 1.01 | locus YDL185W, strain tfp1, stronger effect = lower value 0.996 | locus YDL192W, strain arf1, stronger effect = lower value 1.01 | locus YDR001C, strain nth1, stronger effect = lower value 0.982 | locus YDR069C, strain doa4, stronger effect = lower value 0.982 | locus YDR101C, strain arx1, stronger effect = lower value 0.986 | locus YDR137W, strain rgp1, stronger effect = lower value 0.967 | locus YDR150W, strain NUM1, stronger effect = lower value 1.01 | locus YDR159W, strain sac3, stronger effect = lower value 0.957 | locus YDR162C, strain NBP2, stronger effect = lower value 1.02 | locus YDR195W, strain ref2 0.988 | locus YDR297W, strain sur2, stronger effect = lower value 1 | locus YDR318W, strain mcm21, stronger effect = lower value 1 | locus YDR334W, strain swr1, stronger effect = lower value 0.962 | locus YDR335W, strain msn5, stronger effect = lower value 0.98 | locus YDR388W, stronger effect = lower value 0.998 | locus YDR392W, strain spt3, stronger effect = lower value 0.859 | locus YDR502C, strain sam2, stronger effect = lower value 1 | locus YEL003W, strain gim4, stronger effect = lower value 0.988 | locus YEL037C, strain rad23, stronger effect = lower value 0.973 | locus YEL061C, strain CIN8 (second series), stronger effect = lower value 0.975 | locus YEL061C, strain CIN8, stronger effect = lower value 1.01 | locus YER015W, strain faa2, stronger effect = lower value 0.983 | locus YER016W, strain bim1, stronger effect = lower value 0.942 | locus YER110C, stronger effect = lower value 1 | locus YER111C, strain swi4, stronger effect = lower value 0.959 | locus YER155C, strain BEM2 (second series), stronger effect = lower value 1 | locus YER155C, strain BEM2, stronger effect = lower value 1.02 | locus YER167W, strain BCK2, stronger effect = lower value 1.01 | locus YFR010W, strain ubp6, stronger effect = lower value 1 | locus YGL078C, strain dbp3, stronger effect = lower value 0.997 | locus YGL086W, strain mad1, stronger effect = lower value 0.997 | locus YGL167C, strain pmr1, stronger effect = lower value 0.979 | locus YGL173C, strain kem1, stronger effect = lower value 0.98 | locus YGL227W, strain vid30, stronger effect = lower value 0.973 | locus YGL240W, strain doc1, stronger effect = lower value 1.01 | locus YGL248W, strain PDE1, stronger effect = lower value 1.01 | locus YGL253W, strain hxk2, stronger effect = lower value 0.961 | locus YGR078C, strain PAC10, stronger effect = lower value 0.988 | locus YGR135W, strain pre9, stronger effect = lower value 0.998 | locus YGR229C, strain SMI1, stronger effect = lower value 0.99 | locus YGR252W, strain gcn5, stronger effect = lower value 0.981 | locus YHR013C, strain ard1, stronger effect = lower value 0.93 | locus YHR027C, strain rpn1, stronger effect = lower value 0.99 | locus YHR030C, strain SLT2, stronger effect = lower value 1.02 and 0.978 | locus YHR079C, strain IRE1 (second series), stronger effect = lower value 1 | locus YHR079C, strain IRE1, stronger effect = lower value 0.998 | locus YHR094C, strain hxt1, stronger effect = lower value 0.998 | locus YHR129C, strain ARP1, stronger effect = lower value 1.01 | locus YHR142W, strain chs7, stronger effect = lower value 0.945 | locus YHR200W, strain rpn10, stronger effect = lower value 0.998 | locus YIL066C, strain RNR3, stronger effect = lower value 1.01 | locus YIL073C, strain SPO22, stronger effect = lower value 1.04 | locus YIL125W, strain kgd1, stronger effect = lower value 0.995 | locus YIR030C, strain dcg1, stronger effect = lower value 1 | locus YJL092W, strain hpr5, stronger effect = lower value 0.991 | locus YJL095W, strain BCK1 (second series), stronger effect = lower value 0.964 | locus YJL095W, strain BCK1, stronger effect = lower value 1.02 and 0.979 | locus YJL115W, strain asf1, stronger effect = lower value 0.972 | locus YJL129C, strain trk1, stronger effect = lower value 0.936 | locus YJL134W, strain LCB3, stronger effect = lower value 1 | locus YJL154C, strain vps35, stronger effect = lower value 0.971 | locus YJL164C, strain tpk1, stronger effect = lower value 0.998 | locus YJL166W, strain qcr8, stronger effect = lower value 1.01 | locus YJL168C, strain set2, stronger effect = lower value 0.995 | locus YJL187C, strain SWE1 (second series), stronger effect = lower value 1.01 | locus YJL187C, strain SWE1, stronger effect = lower value 0.981 | locus YJR043C, strain POL32, stronger effect = lower value 1.01 | locus YJR066W, strain TOR1, stronger effect = lower value 0.949
